Source: PubChem BioAssay AID686959 (The Scripps Research Institute Molecular Screening Center, 2013)
Calls of active or inactive are those of the source. The limit is not given here; nearly all actives have IC50 up to about 8.1 µM.

Test: binders of r(CAG) RNA repeats, dose response, biochemical, fluorescence (AID 686959)
Details: r(CAG) RNA repeat binding

Row | Compound | IC50
1 | O=C(N/N=C/c1c(O)n(CCC2=CCCCC2)c(=S)[nH]c1=O)c1ccccc1 | 2040 nM (active)
2 | C/C(=N\NC(=O)c1ccccc1O)c1c(O)n(C2CCCCC2)c(=O)[nH]c1=O | 450 nM (active)
3 | CC/C(=N\NC(=O)c1ccccc1O)c1c(O)n(C2CCCCC2)c(=O)[nH]c1=O | 452 nM (active)
